What all share (assay): Cytotoxic Profiling of Annotated Libraries Using Quantitative High-Throughput Screening (AID 1296008); note: nearly all actives have a fitted effect of over 60% in size
Holding throughout (conditions): Five cell lines viability, CellTiter-Glo ATP luminescence, 48-72 h; max response: hits give low values

The subject of test [1] is HEK293. An outline of the steps: (§1)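 Cells exposed to compounds for 48 or 72 hr at 37 degrees Celsius. Viability read as ATP-coupled luminescence with CellTiter-Glo after 10 min at room temperature.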
For test [2], the system named is HaCat. In outline:
as §1

The test system of test [3] is KB-3-1. In outline:
as §1

The subject of test [4] is NIH3T3. An outline of the steps:
as §1

Results filed as inconclusive are left out. Values without a mark were called inactive. The source made the active and inactive calls. Calls come from the whole dose curve; as a rule, active = well fitted inhibition curve with a large enough effect; inconclusive = small, poorly fitted or top-dose-only effect; inactive = flat fitted curve, though single readings scatter. *1 amine or outer side, *2 acyl side, *3 side chain or, on linkers, in order; H or OH if unused. Where a SMILES comes first, the peptide text is derived from it. [ ]: non-standard residue; d: D form. X4 = CC(C)=CCc1cc(C(O)C(N[*:1])C(=O)[*:2])ccc1O
% is set by controls: 0 for no effect and ±100 for the full control effect; potency is the fitted concentration of half-maximal effect.

With `Cc1cc(N(C)C)ccc1-c1nc2ccc(-c3nc4ccc(N5CCN(C)CC5)cc4[nH]3)cc2[nH]1`, the Potency in test [1] is 8.2 µM (active); in test [3], 23.1 µM (active). Moreover, the max response in test [2] is -16.4%.
For `COC(=O)C1=CO[C@@H](O[C@@H]2O[C@H](CO)[C@@H](O)[C@H](O)[C@H]2O)[C@@H]2[C@@](C)(O)[C@@H](OC(=O)/C=C/c3ccc(O)cc3)C[C@]12O`, the max response in test [1] was 3.54%; in test [2], 1.25%; in test [3] it was 0.0331%; in test [4], 2.33%.
On to `Cc1cccc(C)c1-n1c(=O)c2cnc(Nc3ccc(N4CCN(C)CC4)cc3)nc2n2c3ccccc3nc12`, for which the Potency is 0.517 µM (active) in test [1], 2.06 µM (active) in test [2], 0.731 µM (active) in test [3] and 1.3 µM (active) in test [4].
For the compound `CC(=O)O[C@H]1CC[C@@]2(C)C(CC[C@@H](C)[C@]23Cc2c(O)cc4c(c2O3)CN([C@@H](CCC(=O)O)C(=O)O)C4=O)C1(C)C` (some centres not stated), the max response in test [1] is -7.36%; in test [4] it was 2.49%. Also, the compound was called inactive in test [2] and in test [3].
Take `C[C@H]1[C@H](O)O[C@@H]2O[C@@]3(C)CC[C@H]4[C@H](C)CC[C@@H]1[C@@]24OO3`: the Potency is 1.84 µM (active) in test [1], 6.51 µM (active) in test [2], 16.4 µM (active) in test [3] and 13 µM (active) in test [4].
Take `CO/N=C(/C(=O)N[C@@H]1C(=O)N2C(C(=O)O)=C(Cn3ccc(=N)n3CCO)CS[C@H]12)c1csc(N)n1`: the max response in test [1] was -94.3%; in test [3], -6.11%. Also, the outcome in test [2] and in test [4] was inactive.
For the compound `CC(C)(C(=O)NCC(F)(F)C(F)(F)F)C(=O)NC1C(=O)Nc2ccccc2-c2ccccc21` (configuration not stated), the values for the Potency in test [1], in test [2] and in test [3] were 5.8 µM (active), 16.4 µM (active) and 18.4 µM (active), respectively.
For `CC(C)=CCc1cc(C(O)C2NC(=O)CNC(=O)C(Cc3c[nH]c4ccccc34)NC(=O)C3CCCN3C(=O)CNC(=O)C(C(C)C)NC(=O)CNC2=O)ccc1O` (configuration not stated) (cyclo(G[X4]GVGPW); configuration not given here), the max response is -8.38% in test [1], -16.9% in test [2] and 5.04% in test [3]. Further, the compound was classed as inactive in test [4].
Consider `C[C@@H]1O[C@@H](O[C@H]2[C@H](O)[C@@H](O)[C@H](O[C@H]3[C@H](O[C@H]4CC[C@@]5(C)C(=CC[C@@H]6C5CC[C@]5(C)[C@@H]7[C@H](C[C@@H]65)O[C@]5(CC[C@@](C)(CO[C@@H]6O[C@H](CO)[C@@H](O)[C@H](O)[C@H]6O)O5)[C@H]7C)C4)O[C@H](CO)[C@@H](O)[C@@H]3O)O[C@@H]2CO)[C@H](O)[C@H](O)[C@H]1O` (some centres not stated), for which the Potency is 1.23 µM (active) in test [1] and 0.778 µM (active) in test [3]. Besides, the max response in test [2] is -8.19%.
On to `CC(=O)O[C@@H]1CC(C)=C2[C@H]1[C@H](C)CC[C@H]2/C=C(\C)C(=O)O`, for which the max response in test [1] is -2.45%; in test [2], -15.4%; in test [3], 7.61%; in test [4], -9.33%.
As for `CN1CCC(Nc2nc(Nc3ccc(Oc4ccccc4)cc3)c3c(=O)[nH]cc(Br)c3n2)CC1`, the values for the Potency in test [1], in test [2] and in test [3] were 2.31 µM (active), 4.11 µM (active) and 5.8 µM (active), respectively.
For `CO[C@H]1C[C@@H]2CC[C@@H](C)[C@@](O)(O2)C(=O)C(=O)N2CCCC[C@H]2C(=O)O[C@H]([C@H](C)C[C@H]2CC[C@@H](OP(C)(C)=O)[C@H](OC)C2)CC(=O)[C@H](C)/C=C(\C)[C@@H](O)[C@@H](OC)C(=O)[C@H](C)C[C@H](C)/C=C/C=C/C=C/1C`, the Potency in test [1] was 0.0064 µM (active). For the same compound, the max response is -3.04% in test [2], 4.5% in test [3] and -2.54% in test [4].
In the case of `C[C@@H]1N[C@H]2N(C1=O)c1ccccc1[C@@]2(O)C[C@@H]1C(=O)N[C@@H](C)c2nc3ccccc3c(=O)n21`, the max response is -21.5% in test [1], 1.5% in test [2] and -0.438% in test [4]. In addition, the call in test [3] was inactive.
Consider `COc1cc2ncnc(Nc3ccc(F)c(Cl)c3)c2cc1NC(=O)/C=C/CN1CCCCC1`, for which the Potency is 7.31 µM (active) in test [1], 0.0411 µM (active) in test [2], 13 µM (active) in test [3] and 16.4 µM (active) in test [4].

The values are drawn from PubChem BioAssay (NCATS).
